From PubChem BioAssay AID588855 (National Center for Advancing Translational Sciences (NCATS), 2011) come the findings set out here.

Hit rate of the full screen: of about 410,000 compounds, about 5,000 (1.2%) were called active. A call without a number means that no potency is given here. About 13% were inconclusive and are not listed. Calls come from the whole dose curve; as a rule, active = well fitted inhibition curve with a large enough effect; inconclusive = small, poorly fitted or top-dose-only effect; inactive = no such curve, though single readings can be large or run the other way. Only a selection was taken, and actives are over-represented in it overall.
Potency is the fitted concentration of half-maximal effect.

The nature of this assay: qHTS for Inhibitors of TGF-b. Note: nearly all actives have a fitted effect of over 65% in size. The following applies: HepG2 CAGA-GFP TGF-b/SMAD3 reporter, GFP fluorescence, 18 h, TGF-beta stimulated, 500 pg/mL final; series mostly up to 46.1 µM. In short, it runs like this: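 Smad-responsive CAGA-GFP expression was quantified in HEPG2 cells exposed to compounds and 500 pg/mL final TGF-beta for 18 h at 37 degrees C; unstimulated wells defined full inhibition.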
Consider `CCCN(CCC)CCCNC(=O)Cn1ncc2c3ccccc3n(Cc3ccccc3)c2c1=O`, for which the Potency result is “inactive”.

On to `COc1ccc(C2=CC(c3ccccc3Cl)n3nc(-c4ccc(Cl)cc4)nc3N2)cc1` (stereo not drawn), for which the Potency entry was “inactive”.

With `CCn1c(CNC(=O)C23CC4CC(CC(C4)C2)C3)nnc1SCC(=O)Nc1ccc(OC)cc1`, the Potency result is “inactive”.

Consider `CC(C)CC[n+]1ccn(C2=C([O-])c3ccccc3C(=O)/C2=N\S(=O)(=O)c2ccccc2)c1`, for which the Potency was 3.16 µM (active). Then `CC(=O)Nc1ccc2nc(SCCOc3cc(C)cc(C)c3)sc2c1`, with “inactive”; and `COc1ccc(-n2c(=O)c3ccccc3n(Cc3ccccc3Cl)c2=O)cc1`, with “inactive”. As to `COc1ccccc1CNC(=O)NCc1noc2ccc(C)cc12`, the Potency result was “inactive”.

Take `CCOC(=O)C1=CC[C@@H](c2ccccc2)N(S(=O)(=O)c2ccc(C)cc2)[C@H]1c1cccc(OC)c1`: the Potency entry is “inactive”. Then `COc1ccc(CCNC(=O)c2cc(=O)c3c(C)cc(C)cc3o2)cc1OC`, with “inactive”; and `CCCCN1CC(c2nc3ccccc3n2CCCCOc2ccc(C)cc2C)CC1=O` (stereo not drawn), with 11.2 µM (active). On to `Cc1ccc(NC(=O)CSc2nnc3[nH]c(=O)cc(C)n23)cc1Cl`, for which the Potency entry is “inactive”. On to `COc1cc(CN(C(=O)c2ccccc2Br)c2ccccn2)cc(OC)c1OC`, for which the Potency entry was “inactive”. Turning to `COc1ccccc1CNS(=O)(=O)c1ccc2c(c1)NC(=O)CS2`, the Potency result is “inactive”. On to `O=c1[nH]c(CCl)nc2cc(-c3ccc(Cl)cc3)sc12`, for which the Potency is 5.01 µM (active). Take `CCOC(=O)Nc1ccc2c(c1)N(C(=O)CCCl)c1ccccc1[S@]2=O`: the Potency was 7.08 µM (active). Turning to `COC(=O)N/N=C/c1cn(CCCOc2ccc(C)cc2)c2ccccc12`, the Potency is 14.1 µM (active). Turning to `Cc1ccc(N2CC(NC(=O)Cc3cccs3)CC2=O)cc1` (stereo not drawn), the Potency result is “inactive”. In the case of `CCOc1ccc(N(Cc2ccccc2)C(=O)c2nc(S(C)(=O)=O)ncc2Cl)cc1` it was 3.98 µM (active). In the case of `COc1ccc2[nH]c3c(c2c1)CCN1C(=O)C(CC(=O)NCCCN(C)C)C[C@H](C(=O)N2CCOCC2)[C@@]31CCC1CCCC1` (stereo partly drawn) it was “inactive”; in that of `CC(C)c1ccc(NC(=O)C2CCN(c3nc(-c4ccc(C(C)C)cc4)no3)CC2)cc1`, “inactive”; in that of `CCOc1ccc(NC(=O)CC2C(=O)N(c3cccc(OC)c3)C(=O)N2C2CCCCC2)cc1` (stereo not drawn), “inactive”. In the case of `Cc1ccc2oc3c(c(=O)c2c1)C(c1ccc([N+](=O)[O-])cc1)N(CCCN1CCOCC1)C3=O` (stereo not drawn) it was “inactive”; in that of `CSc1ncc(C(=O)NCc2ccccc2Cl)c(C(F)(F)F)n1`, “inactive”; in that of `N#Cc1ccc[n+](CC(=O)c2ccc(F)cc2)c1`, “inactive”. As for `Cc1cccc(C)c1NC(=O)CN(C)C(=O)CCC(=O)c1ccccc1`, the Potency result was “inactive”.

`COc1ccc(OC)c(C2C3=C(N=c4s/c(=C\c5cccc(O)c5)c(=O)n42)c2ccccc2CC3)c1` (stereo not drawn): the Potency was 15.8 µM (active). On to `Cc1ccc(-n2c(SCC(=O)c3ccccc3)nc3c([nH]c4ccccc43)c2=O)cc1`, for which the Potency result is “inactive”.

Regarding `O=C(Nc1ccccc1Cl)N1CCC(CN2CCCCC2)CC1`, the Potency result is “inactive”.

Turning to `CCC(=O)Nc1ccc(C)cc1-c1nc2ccccc2n(Cc2ccccc2)c1=O`, the Potency entry was “inactive”.

Regarding `CCCn1c(C(C)Nc2nc(-c3ccc(C)cc3)cs2)nc2cc(Cl)c(N3CCCCC3)cc21` (stereo not drawn), the Potency entry is “inactive”. In the case of `Cc1nn(-c2ccc(F)cc2)c(-n2cccc2)c1C(=O)N1CCN(c2ccccc2)CC1` it was “inactive”; in that of `COc1ccc(NC(=S)NC2CCS(=O)(=O)C2)cc1` (stereo not drawn), “inactive”; in that of `CCc1nc2c(OCc3ccc(Cl)cc3Cl)cccn2c1N(C)C(=O)C(C)C`, 12.6 µM (active). Regarding `CN(CC(=O)Nc1ccccc1C(F)(F)F)C(=O)Cc1ccccc1F`, the Potency entry was “inactive”. Turning to `COc1c(Cl)cc(C(=O)N(Cc2ccccc2F)C2CCS(=O)(=O)C2)cc1Cl` (stereo not drawn), the Potency entry was “inactive”. Then `COc1ccc(CCC(=O)NCc2ccc3c(c2)CCN3C(=O)c2ccc(F)cc2)cc1`, with “inactive”; and `COc1cccc(N=C2SC(C(=O)Nc3cccc(Cl)c3)CC(=O)N2C)c1` (stereo not drawn), with 10 µM (active); and `CC(Nc1nc(N2CCN(CCO)CC2)nc2ccccc12)c1ccccc1` (stereo not drawn), with “inactive”.

Take `CS(=O)c1ccc(/C=C2\C=Cc3ccccc32)cc1` (stereo not drawn): the Potency entry was “inactive”. Then `CC(=O)c1ccc(Nc2nc(C(N)c3ccccc3)cs2)cc1` (stereo not drawn), with “inactive”; and `CCCN(CC1COc2ccccc2O1)C(=S)Nc1ccc(C)cc1` (stereo not drawn), with “inactive”; and `COc1c(Cl)cc(Cl)cc1C(=O)Nc1cccc2cccnc12`, with “inactive”. For the compound `O=C(COc1ccc(Br)cc1F)NC1CCN(Cc2ccccc2)CC1`, the Potency entry is “inactive”. Turning to `O=S(=O)(NCCS(=O)(=O)N1CCN(c2ccccc2)CC1)c1ccc(Cl)cc1`, the Potency entry was “inactive”. For `Cc1ccc(NC(=O)c2cccnc2C(=O)Nc2ccc(C)cc2)cc1`, the Potency result was “inactive”.

For the compound `Cc1cc(C(=O)Nc2cccc(C(F)(F)F)c2)c2c(C)nn(-c3cccc(F)c3)c2n1`, the Potency was 7.08 µM (active). Take `Cc1ccc(Nc2nc(-c3ccc(O)cc3O)cs2)nc1`: the Potency is 12.6 µM (active). For `O=C(CCc1ccc(O)cc1)NN=Cc1cc(Br)ccc1O`, the Potency entry is “inactive”. On to `Cc1ccc(-n2nnnc2CNC(=O)c2ccccc2C)cc1C`, for which the Potency result is “inactive”. Consider `O=C(CSc1ncc(S(=O)(=O)c2ccc(Br)cc2)c(=O)[nH]1)Nc1ccc2c(c1)OCCO2`, for which the Potency result was “inactive”. Regarding `CCOC(=O)c1c(S(=O)(=O)Nc2cccc(Cl)c2)c(C)n(C)c1C`, the Potency result was “inactive”. As to `Cc1c(CCO)sc[n+]1CC(=O)c1ccc2ccccc2c1`, the Potency entry is “inactive”. Consider `COCCN(CCOC)S(=O)(=O)c1ccc(C(=O)Nc2nc3c(s2)CCc2ccccc2-3)cc1`, for which the Potency result was “inactive”. For `Cc1c(CNC(C)c2ccccc2)c(C(=O)O)c(C)n1Cc1c(F)cccc1Cl` (stereo not drawn), the Potency result was “inactive”. In the case of `O=C(NCCN1CCOCC1)c1cc(Sc2cccc(Cl)c2)nc2ccccc12` it was “inactive”; in that of `COc1ccc(OC)c(NC(=O)C2CCN(S(=O)(=O)c3ccc(C)cc3)CC2)c1`, “inactive”; in that of `OCC(O)C(O)C(O)C(O)C=Nc1ccc(/C=C/c2ccnc3ccccc23)cc1` (stereo not drawn), “inactive”. On to `O=C1CC(c2ccc(F)cc2F)c2cc3c(cc2N1)OCO3` (stereo not drawn), for which the Potency entry is “inactive”. For the compound `Cc1ccc(C)c(CN2C(=O)c3ccccc3S(=O)c3ccc(C(=O)N4CCOCC4)cc32)c1` (stereo not drawn), the Potency result was “inactive”. In the case of `Cc1cccc(OCCCC(=O)Nc2sc3c(c2C(N)=O)CCC(C)C3)c1` (stereo not drawn), the Potency result was “inactive”. Then `CCN1CCN(c2ccc(/C=C/c3ccnc4ccccc34)cc2)CC1`, with “inactive”; and `Cc1ccc(-c2cccc([C@H]3[C@@H]4C=CC[C@@H](C)[C@@H]4C(=O)N3Cc3ccccc3)c2)cc1`, with 20 µM (active). Then `CC(C)C12CN3CC(C(C)C)(CN(C1)C3c1ccc(OCc3ccccc3)cc1)C2=O` (stereo not drawn), with “inactive”. `Cc1cccc(NC(=O)Cn2cc(S(=O)(=O)Cc3ccccc3Cl)c3ccccc32)c1`: the Potency entry is “inactive”. Then `COc1ccc(/C=C/c2noc(-c3ccccc3O)n2)cc1OC`, with “inactive”. As for `CCN(CC)CCNC(=O)Cn1ncc2c3ccccc3n(Cc3ccccc3C)c2c1=O`, the Potency was 14.1 µM (active). Then `CCCN(CCC)CCNC(=O)Cn1cnc2sc(C)c(S(=O)(=O)N3CCC(C)CC3)c2c1=O`, with “inactive”; and `Cc1ccc(CN2CCc3nc(N4CCN(C)CC4)ncc3C2)cc1`, with “inactive”.

On to `CCCCc1nn2c(=O)cc(COC(=O)c3cccc(NC(=O)COc4ccccc4)c3)nc2s1`, for which the Potency entry was “inactive”. On to `Cc1ccc(-c2cn3c(n2)sc2cc(C(=O)NCc4cccs4)ccc23)c(C)c1`, for which the Potency result was “inactive”. For the compound `Cc1ccc(C)c(NC(CC(=O)c2ccccc2)C(=O)OCC(=O)c2cccs2)c1` (stereo not drawn), the Potency entry is “inactive”. In the case of `CN(NS(=O)(=O)c1cccs1)c1ncc(C(F)(F)F)cc1Cl`, the Potency result is “inactive”.

Take `COc1ccccc1-c1cc(C(F)(F)F)nc(S(=O)(=O)CCCC(=O)Nc2ccc(F)cc2F)n1`: the Potency was 3.98 µM (active).

On to `CCOC(=O)c1c(C)[nH]c2c1-c1ccccc1C(=O)C2=O`, for which the Potency was 1.26 µM (active). Then `CCCNC(=O)c1ccc(Cn2c(SCC(N)=O)nc3ccccc3c2=O)cc1`, with “inactive”.

In the case of `Cc1cccc(NC(=O)Cn2c(=O)n(CCC(C)C)c(=O)c3cccnc32)c1`, the Potency entry was “inactive”. Then `Cc1ccc(Cn2c(=O)n(CCCC(=O)NCc3ccccc3Cl)c(=O)c3ccccc32)cc1`, with “inactive”. Turning to `O=C(Nc1ccc([N+](=O)[O-])cc1)c1cnn2c1NC(=C1CC1)C=C2C(F)F`, the Potency result is “inactive”.

As for `NC(c1csc(NC(=O)Nc2cccc(C(F)(F)F)c2)n1)C1CCCCC1` (stereo not drawn), the Potency is 6.31 µM (active). With `CCOc1cccc(NC(=O)c2ccc(F)c(S(=O)(=O)N(CC)c3cccc(C)c3)c2)c1`, the Potency entry is “inactive”. With `CCS(=O)(=O)c1ncc(N(Cc2ccc(F)cc2)Cc2ccco2)c(C(=O)Nc2cc(C)ccc2C)n1`, the Potency entry is “inactive”. Turning to `Cc1ccc(Cl)cc1NC(=O)CSc1nccn1C`, the Potency result is “inactive”. Consider `O=C(CSc1ncc(-c2ccccc2)[nH]1)Nc1ccc(F)cc1F`, for which the Potency result was “inactive”.

With `COc1ccccc1-c1cc2nc(C)c(CCC(=O)O)c(C)n2n1`, the Potency result is “inactive”. Take `Cc1ccc(CCNC(=O)c2ccc(CS(=O)(=O)Cc3cccc(C)c3)o2)cc1`: the Potency entry was “inactive”. With `O=C1CC(c2ccccc2)CC2=C1C(c1ccco1)n1nc(C(F)(F)F)nc1N2` (stereo not drawn), the Potency result was “inactive”. With `CN(C)c1cccc2ccccc12`, the Potency result was “inactive”. With `COC(c1ccccc1)(c1ccccc1)C(Oc1nc(C)cc(C)n1)C(=O)O` (stereo not drawn), the Potency result was “inactive”. With `CCOC(=O)c1ccc2c(c1)N(Cc1cccc(OC)c1)C(=O)c1ccccc1S2(=O)=O`, the Potency result is “inactive”. In the case of `CCCCSc1ncnc2c1sc1nc(N3CCOCC3)c3c(c12)CCCC3` it was “inactive”; in that of `COC(=O)c1ccc2nc(-c3ccc(Cl)cc3)c(Cc3cccc(F)c3)n2c1`, “inactive”.

Regarding `O=C(CSc1nc(Nc2ccc(F)c(F)c2)c2ccccc2n1)c1ccc(Cl)cc1`, the Potency entry was “inactive”.

On to `O=C(Nc1ccc(Cl)cc1)c1cnn2c1NC(=C1CC1)C=C2C(F)F`, for which the Potency result is “inactive”. For `CC(C)N1CCC(=NNc2ccc([N+](=O)[O-])cc2S(=O)(=O)N2CCOCC2)CC1`, the Potency is 11.2 µM (active). On to `COc1ccc(-c2nc(CN3CCC(C(=O)NCc4ccccc4)CC3)c(C)o2)cc1OC`, for which the Potency entry was “inactive”. As for `Cc1ccc(CN2CC(N3CCC(Cc4ccccc4)CC3)CS2(=O)=O)cc1` (stereo not drawn), the Potency was 14.1 µM (active). `COc1ccc(CCNC(=O)Cn2c(=O)n(-c3ccccc3)c(=O)c3c(C)c(C)sc32)cc1OC`: the Potency entry is “inactive”. `Cc1nnc(SCc2cc(=O)c3cc(F)ccc3[nH]2)n1C`: the Potency entry was “inactive”. `CCOc1ccccc1C(=O)Nc1ccc(S(=O)(=O)N2CCCCC2c2cccnc2)cc1` (stereo not drawn): the Potency entry was “inactive”. Consider `O=C(CCn1ccc2cc(S(=O)(=O)N3CCCC3)ccc21)NCc1cccc(Cl)c1`, for which the Potency result is “inactive”. `CN(N=O)c1ccc(C=C2c3ccccc3-c3ccccc32)cc1`: the Potency result was “inactive”. Regarding `O=S(=O)(c1cccc(C(F)(F)F)c1)N1CCN(c2nc(-c3cccs3)nc3ccccc23)CC1`, the Potency result was “inactive”. As for `CCc1ccccc1N1CC(c2nc3ccccc3n2CCCCOc2ccccc2)CC1=O` (stereo not drawn), the Potency result was “inactive”.
